Data on eight molecules can be found in PubChem BioAssay (Tox21).

The nature of test [1]: qHTS assay for small molecule agonists of the p53 signaling pathway (AID 651631; calls by dose curve; further: nearly all actives have a fitted effect of over 15% in size; further: potency means the concentration at half of the fitted maximal effect). The method, boiled down: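 Testing took place in human colorectal HCT-116 cells with stable p53RE-driven beta-lactamase. After 16 h of compound exposure at 37 °C, a FRET substrate was added and fluorescence recorded 2 h later.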
A general note: Quantitative high-throughput screening tests each substance at several concentrations.

Test [2] can be described thus: qHTS assay for small molecule agonists of the p53 signaling pathway - cell viability (AID 651633; calls by dose curve; further: nearly all actives have a fitted effect of over 30% in size). The method, boiled down:
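Viability counter-read: CellTiter-Glo luminescence (30 min, room temperature) in the same p53RE-bla plates. These plates had been exposed to compounds for 16 h at 37 C.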

Test [3] is described as follows: qHTS assay for small molecule disruptors of the mitochondrial membrane potential - cell viability (AID 720634; calls by dose curve;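 further: human HepG2 liver cancer cells; nearly all actives have a fitted effect of over 20% in size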). The method, boiled down: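 Same-well counter-screen: following the MMP dye addition, CellTiter-Glo was added to 1 hr compound-treated HepG2 cells and luminescence read after 30 min at room temperature.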
Test [4] can be described thus: qHTS assay to test for compound auto fluorescence at 590 nm (red) in HepG2 cells (AID 720674). The method, boiled down: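 Red autofluorescence (Ex/Em 540/590 nm, Rose Bengal sodium equivalents) was measured in HepG2 cells, 2,000 per well in MEM plus 10% FBS, plated overnight at 37 C. Readings were taken 1 hr after adding 23 nL compound or DMSO, at 37 C and 5% CO2.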

Test [5] is described as follows: qHTS assay to test for compound auto fluorescence at 535 nm (green) in HepG2 cells (AID 720675).
The nature of test [6]: qHTS assay to test for compound auto fluorescence at 460 nm (blue) in HEK293 cells (AID 720678). The method, boiled down: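 HEK293, 2,000 cells/well, 10% dialyzed FBS; attach 4-5 hr 37C; pin compound or DMSO; o/n 37C/5% CO2; fluorescence 405/460 nm; triamterene-equivalent units.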
Test [7] in a line: qHTS assay to test for compound auto fluorescence at 535 nm (green) in HEK293 cells (AID 720680).
A short description of test [8]: qHTS assay to test for compound auto fluorescence at 460 nm (blue) in HEK293 cell free culture (AID 720681). The method, boiled down:
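Blue fluorescence (Ex 405/Em 460 nm, triamterene-equivalent) was read immediately after pin transfer of compound or DMSO into medium (DMEM, 10% FBS) without cells.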

Test [9] is described as follows: qHTS assay to test for compound auto fluorescence at 535 nm (green) in HEK293 cell free culture (AID 720682). The method, boiled down:
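DMEM + 10% FBS, cell-free; cpd or DMSO pinned in; Ex485/Em535 read; output as fluorescein-equivalent signal.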

Test [10] in a line: qHTS assay to test for compound auto fluorescence at 590 nm (red) in HEK293 cell free culture (AID 720683). The method, boiled down:
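Red-channel autofluorescence of compounds in culture medium (DMEM, 10% FBS), no cells, measured at 540/590 nm. Rose Bengal sodium is the reference fluorophore for equivalence.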

A short description of test [11]: qHTS assay to test for compound auto fluorescence at 590 nm (red) in HepG2 cell free culture (AID 720684). The method, boiled down:
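No cells present: MEM + 10% FBS only. Compound pinned in, red label read (540/590 nm). Activity = fluorescence equivalent to Rose Bengal sodium.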

Test [12] in a line: qHTS assay to test for compound auto fluorescence at 460 nm (blue) in HepG2 cell free culture (AID 720685). The method, boiled down:
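Cell-free plates of MEM plus 10% FBS received 23 nL compound or DMSO vehicle; blue-channel (405/460 nm) intensity scored against triamterene as reference fluorophore.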

Test [13] is described as follows: qHTS assay to test for compound auto fluorescence at 460 nm (blue) in HepG2 cells (AID 720687). The method, boiled down: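 Blue-channel autofluorescence (Ex/Em 405/460 nm, triamterene-equivalent) was measured after 1 hr compound exposure at 37 C, 5% CO2. Cells were HepG2, plated overnight at 37 C in MEM plus 10% FBS.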
Test [14] has as its target Glucocorticoid receptor (Homo sapiens) (UniProt P04150). The test is described as follows: qHTS assay to identify small molecule agonists of the glucocorticoid receptor (GR) signaling pathway (AID 720691; active means well fitted activation curve with a large enough effect in the signal ratio in the repeat runs, not every such curve was filed as active; inconclusive means weak or mixed curves, or effect the other way; inactive means no such curve, though single readings can be large or run the other way; the % refers to the signal ratio). The conditions noted are these: GR-bla HeLa, beta-lactamase reporter ratio, 18 h. The method, boiled down:
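A HeLa cervical cancer line expressing GR and a glucocorticoid response element-driven beta-lactamase gene is treated with compounds for 18 h; LiveBLAzer B/G FRET substrate is then applied and fluorescence read.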

Test [15] shares this target. The test is described as follows: qHTS assay to identify small molecule antagonists of the glucocorticoid receptor (GR) signaling pathway (AID 720692; active means well fitted inhibition curve with a large enough effect in the signal ratio in the repeat runs, not every such curve was filed as active; inconclusive means weak or mixed curves, or effect the other way; inactive means no such curve, though single readings can be large or run the other way; the % refers to the signal ratio). The method, boiled down:
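GRE-bla HeLa line, dex-stimulated (5 nM final). Compound exposure 18 h, 37 C. Beta-lactamase FRET read after 2 h RT substrate.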

Test [16] in a line: qHTS assay for small molecules that induce genotoxicity in human embryonic kidney cells expressing luciferase-tagged ATAD5 (AID 651632). Further: nearly all actives have a fitted effect of over 15% in size. The method, boiled down: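 Test compounds were delivered by pin tool onto HEK293T reporter cells (2,000/well) expressing ATAD5 fused to luciferase. After 16 hr at 37C, 5% CO2, Amplite was added for 30 min at room temperature and luminescence was measured.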

The nature of test [17]: qHTS assay for small molecules that induce genotoxicity in human embryonic kidney cells expressing luciferase-tagged ATAD5 - cell viability (AID 651634; calls by dose curve; further: nearly all actives have a fitted effect of over 25% in size). The method, boiled down:
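Quantitative high-throughput format. HEK293T cells expressing ATAD5 fused to luciferase were plated at 2,000 cells/well and treated 15.5 hr with compound versus DMSO. Viability was determined by fluorescent live-cell protease substrate, 30 min at 37C.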

Test [18] can be described thus: qHTS assay to test for compound auto fluorescence at 590 nm (red) in HEK293 cells (AID 720679). The method, boiled down:
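Intensity at 540nm excitation and 590nm emission is reported as Rose Bengal sodium-equivalent autofluorescence. Measurements followed overnight exposure (37C, 5% CO2) of HEK293 cells, 2,000 per well, to 23 nL compound.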

Test [19] can be described thus: qHTS assay to test for compound auto fluorescence at 535 nm (green) in HepG2 cell free culture (AID 720686).
[20] abbreviates: activation: at 62.4 µM (top of the series).

“And” between values parts separate entries of the source, which are not always exact repeats. Equal entries are not always repeated. Unmarked numbers belong to inactive results. A structure can be active in one record and inactive in another. The source made the active and inactive calls. Unless noted, the call rests on the fitted dose curve; in most records, active means well fitted curve in the direction sought with a large enough effect in the repeat runs; inconclusive means weak or mixed curves; inactive means no such curve, though single readings can be large; an effect the other way counts as inactive or inconclusive.
On the % scale 0 is the no-effect control and ±100 the full control effect.

Sequence of Glucocorticoid receptor (Homo sapiens) (P04150 whole entry, looked up): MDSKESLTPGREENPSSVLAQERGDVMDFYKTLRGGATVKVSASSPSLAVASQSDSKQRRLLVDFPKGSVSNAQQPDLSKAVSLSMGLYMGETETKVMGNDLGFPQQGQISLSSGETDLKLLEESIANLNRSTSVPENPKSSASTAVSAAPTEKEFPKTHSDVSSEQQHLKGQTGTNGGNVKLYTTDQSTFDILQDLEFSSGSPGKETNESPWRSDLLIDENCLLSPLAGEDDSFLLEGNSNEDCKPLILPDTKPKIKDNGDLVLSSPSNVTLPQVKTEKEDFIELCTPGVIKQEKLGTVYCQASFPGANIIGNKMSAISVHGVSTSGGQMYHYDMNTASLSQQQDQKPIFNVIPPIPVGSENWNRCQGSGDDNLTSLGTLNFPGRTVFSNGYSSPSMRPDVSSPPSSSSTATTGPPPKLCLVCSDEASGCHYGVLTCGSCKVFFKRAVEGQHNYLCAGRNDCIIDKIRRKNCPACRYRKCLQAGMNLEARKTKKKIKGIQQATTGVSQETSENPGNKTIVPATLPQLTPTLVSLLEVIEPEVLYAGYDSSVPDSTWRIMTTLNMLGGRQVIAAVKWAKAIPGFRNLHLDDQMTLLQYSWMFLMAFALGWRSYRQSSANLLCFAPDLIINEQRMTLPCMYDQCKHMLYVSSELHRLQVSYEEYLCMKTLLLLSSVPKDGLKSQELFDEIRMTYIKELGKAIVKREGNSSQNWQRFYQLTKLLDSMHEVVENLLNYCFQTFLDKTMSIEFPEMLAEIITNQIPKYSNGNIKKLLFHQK

On to `COCCCOc1ccnc(CS(=O)c2nc3ccccc3[nH]2)c1C` (stereo not drawn), for which the Potency result in test [1], in test [2], in test [3] and in test [15] was “inactive” each time. Further, the molecule was called inactive in test [4], in [5], in test [6], in test [7], in [8] and in [9]. Also, the molecule was called inactive in test [10], in [11], in [12] and in test [13]. Moreover, the activation is 16.4% [inconclusive] (active) in test [14] (setting [20]) and -5.49% in [14] (at 62.4 µM (top of the series)).

Consider `CC(=O)Nc1ccccc1`, for which the outcome in [16], in [4], in test [5], in [6], in test [18] and in test [7] was inactive. Further, the call in test [8], in test [9], in [10], in test [11], in test [12] and in test [19] was inactive. Moreover, the call in test [13] was inactive. Further, the Potency result in [2], in [17], in [3], in [14] (setting [20]) and in test [15] was “inactive” each time.

Take `NNc1nncc2ccccc12`: the Potency result in test [1], in test [2], in test [3], in [14] (setting [20]) and in test [15] was “inactive” each time. Also, the result in [4], in [5], in test [6], in test [7], in test [8] and in test [9] was inactive. Moreover, the result in test [10], in test [11], in test [19] and in test [13] was inactive.

With `COS(C)(=O)=O`, the outcome in [16], in test [4], in test [5], in [6], in test [18] and in [7] was inactive. In addition, the call in test [8], in [9], in test [10], in [11], in test [19] and in test [13] was inactive. For the same molecule, the Potency entry in test [2], in [17], in test [3], in [14] (setting [20]) and in test [15] was “inactive” in each case.

`OC[C@H]1O[C@@](CO)(O[C@H]2O[C@H](CO)[C@@H](O)[C@H](O)[C@H]2O)[C@@H](O)[C@@H]1O`: the result in test [16], in test [4], in [5], in [6], in test [18] and in test [7] was inactive. The outcome in test [8], in test [9], in [10], in test [11], in [12] and in [13] was inactive. The Potency result in test [17] is “inactive”.

For the molecule `O=C(O)c1ccccc1C(c1ccc(O)cc1)c1ccc(O)cc1`, the Potency entry in test [2], in test [17], in test [3], in test [14] (setting [20]) and in [15] was “inactive” each time. Also, the molecule was called inactive in [4], in test [5], in test [6], in test [18], in [7] and in [8]. The result in test [9], in test [10], in test [11], in test [12], in test [19] and in test [13] was inactive.

In the case of `CCCSc1ccc2nc(NC(=O)OC)[nH]c2c1`, the Potency in [1] was 320 nM (active) and 306 nM (active). In addition, the Potency entry in test [2], in test [3] and in test [14] (setting [20]) was “inactive” in each case. The molecule was classed as inactive in [4], in test [5], in test [6], in test [18], in test [7] and in test [8]. Also, the molecule was classed as inactive in test [9], in [10], in [11] and in test [13].

For `O=C(Oc1ccccc1)c1ccccc1`, the Potency entry in test [2], in [17] and in [3] was “inactive” in each case. The molecule was classed as inactive in test [4], in test [5], in test [6], in test [7], in test [8] and in test [9]. Besides, the outcome in [10], in test [11], in test [12] and in test [19] was inactive.
